Records with an inconclusive call do not appear. Values without a mark were called inactive. Active and inactive are the calls of the source. Calls follow the shape of the dose curve; as a rule, active = well fitted inhibition curve with a large enough effect; inconclusive = small, poorly fitted or top-dose-only effect; inactive = no such curve, though single readings can be large or run the other way.
Assay: qHTS Screen of the MIPE 4.0 Collection Against Ewings Sarcoma (RDES) (AID 1259252); also: nearly all actives have a fitted effect of over 35% in size;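 as to viability (percent of control): 100% = DMSO-treated cells and 0% = medium-only wells without cells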
Details: RD-ES Ewing sarcoma viability, CellTiter-Glo, 48 h; series mostly up to 45.8 µM; viability (percent of control): at the top concentration
Text: There is a large unmet medical need for treatments for Ewing sarcoma, a pediatric sarcoma. We sought to identify compounds that inhibited Ewing sarcoma cells in vitro with the goal to then test promising drugs in two drug combinations in vitro to look for synergistic drug combinations. Promising combinations would then proceed to additional validation, including in vivo testing.
Using the NCATS developed oncology compound library called the Mechanism of Interrogation Plate (MIPE), four Ewing sarcoma cell lines were evaluated (TC32, TC71, RDES, EW8). Compounds, in a 12-point titration series, were incubated with cells for 48 hours and the read out was cell viability (CellTiter-Glo from Promega). These initial experiments were used to select appropriate concentrations of each single agent for subsequent two-drug matrix combinations such that the concentrations in the matrices would span both activity and non-activity.
Cells, in the log phase of growth, were seeded in 5 uL of RPMI plus 5% FBS, […] L-glutamine, 100 U/ml penicillin and 100 ug/ml streptomycin into 1536-well solid-bottom white tissue culture treated Greiner Bio One Plates (789173-F) using a MultiDrop Combi (Thermofisher Scientific) dispenser and a small sterile cassette. One column was media alone to be used as a :"no cells" control. The plates were then covered with sterilized stainless steel gasketed lids from Kalypsys. After allowing cells to attach for 4 hours, 23 nL of test compound or control (negative control DMSO and positive control 9.2 uM Bortezomib-final) were added from a 1536-well polypropylene compound source plate to each well using a 1536 head pin tool from Kalypsys. Cells were then incubated for 48 hours at 37C, 95% relative humidity and 5% CO2. After 48 hours, plates were removed from the incubator and 3 uL of CellTiter-Glo (Promega) was added using an Aurora Flying Reagent Dispenser Bioraptor. Plates were incubated at room temperature for 10 minutes prior to reading the luminescence on the Viewlux (PerkinElmer). The relative luciferase units are used to calculate the percent activity using the activity of DMSO in the cells and no cells columns for normalization of no inhibition and full inhibition respectively.
Potency is read from the fitted curve at half-maximal effect.

Structure (SMILES) | Potency | viability (percent of control) [%]
O=c1ncn2nc(Sc3ccc(F)cc3F)ccc2c1-c1c(Cl)cccc1Cl | 20.9 µM (active) | 
CC(C)(N)C(=O)N[C@H](COCc1ccccc1)C(=O)N1CCC2(CC1)CN(S(C)(=O)=O)c1ccccc12 | 20.9 µM (active) | 
Cc1ccc(N(CC2=NCCN2)c2cccc(O)c2)cc1 |  | 105
NC(=O)c1ccc(-c2nc(-c3ccc4c(c3)OCO4)c(-c3ccccn3)[nH]2)cc1 |  | 124
CC[C@@H](C)[C@H](NC(=O)[C@H](CC1CCCCC1)NC(=O)c1ccno1)C(=O)N1CCC2(CCc3ccccc32)CC1 |  | 115
CC(C[N+](C)(C)C)OC(N)=O (stereo not given) |  | 118
N#CC[C@H](C1CCCC1)n1cc(-c2ncnc3[nH]ccc23)cn1 | 18.7 µM (active) | 
NS(=O)(=O)c1cc2c(cc1Cl)NC=NS2(=O)=O |  | 113
CN1CCN(CCCN2c3ccccc3Sc3ccc(C(F)(F)F)cc32)CC1 | 10.5 µM (active) | 
CNC(=O)c1ccc(N2C(=S)N(c3ccc(C#N)c(C(F)(F)F)c3)C(=O)C2(C)C)cc1F |  | 137
OC[C@H](Cc1ccccc1)Nc1nc(Oc2ccc3c(c2)CCC3)nc2c1ncn2Cc1ccc(-c2ccccc2)cc1 | 14.8 µM (active) | 
CCN(c1ccccc1)c1cc(NC)[n+](C)c(C)n1 | 7.43 µM (active) | 
CCn1cc(C(=O)O)c(=O)c2cc(F)c(N3CCNC(C)C3)c(F)c21 (stereo not given) |  | 114
OC(CN1CCC(Cc2ccc(F)cc2)CC1)c1ccc(Cl)cc1 (stereo not given) |  | 108
OC(CCN1CCCCC1)(c1ccccc1)C1CC2C=CC1C2 (stereo not given) |  | 131
O=C(c1cc(Cc2n[nH]c(=O)c3ccccc23)ccc1F)N1CCN(C(=O)C2CC2)CC1 | 8.33 µM (active) | 
COc1ccc(COc2cc3oc(=O)c4cc(C(C)O)ccc4c3cc2OC)cc1 (stereo not given) | 13.2 µM (active) | 
C1COC(NC(C2CC2)C2CC2)=N1 |  | 130
O=C1CCCC2=C1C(c1[nH]ncc1Cl)N=C(Nc1nc3ccccc3o1)N2 (stereo not given) |  | 101
CCn1c(-c2nonc2N)nc2c(C#CC(C)(C)O)ncc(OC[C@H]3CCCNC3)c21 | 23.5 µM (active) | 

Structure (SMILES) | Potency | viability (percent of control) [%]
Cc1cn[nH]c1 | 0.0074 µM (active) | 
Nc1cccc(S(=O)(=O)N2CCCN(S(=O)(=O)c3ccc4c(c3)OCCO4)CC2)c1 |  | 107
Cc1cc(Nc2nc(N[C@@H](C)c3ncc(F)cn3)ncc2Cl)n[nH]1 | 6.62 µM (active) | 
CCOC(=O)C1=C[C@]2(CC)CCCN3CCc4c(n1c1ccccc41)[C@@H]32 | 23.5 µM (active) | 
N[C@@H]1CONC1=O |  | 109
CCOc1cc(C=C2C(=O)N(c3ccccc3)N=C2C)cc(Cl)c1OCC(=O)OC | 5.26 µM (active) | 
Cc1cnc(NC(=O)C2=C(O)c3ccccc3S(=O)(=O)N2C)s1 |  | 116
NC(=O)c1ccc(I)c([N+](=O)[O-])c1 |  | 144
COc1cccc2cc(-c3nc(C4CCC(C(=O)O)CC4)n4ncnc(N)c34)[nH]c12 (stereo not given) | 0.833 µM (active) | 
NNCCc1ccccc1 | 8.33 µM (active) | 
CN(C)c1ccc(Nc2nc(N)n(C(=O)c3c(F)cccc3F)n2)cc1 | 5.9 µM (active) | 
NC(=O)c1cnccn1 |  | 121
CCCCCCCc1ccc(CCc2cccc(O)c2C(=O)O)cc1 | 18.7 µM (active) | 
Cn1cnc([N+](=O)[O-])c1Sc1ncnc2nc[nH]c12 | 2.64 µM (active) | 
N=c1nc(N2CCCCC2)cc(N)n1O |  | 129
COc1cc2nccc(Oc3ccc(NC(=O)NC4CC4)c(Cl)c3)c2cc1C(N)=O | 0.833 µM (active) | 
Cc1ccc(NC(=O)c2cccc(C(C)(C)C#N)c2)cc1Nc1ccc2ncn(C)c(=O)c2c1 | 14.8 µM (active) | 
Cc1csc(NC(=O)c2sc3nc4c(c(C(F)(F)F)c3c2N)CCC4)n1 | 1.48 µM (active) | 
CCCc1nn(C)c2c(=O)[nH]c(-c3cc(S(=O)(=O)N4CCN(C)CC4)ccc3OCC)nc12 | 14.8 µM (active) | 
O=C(O)CCc1ccc(NCc2cccc(Oc3ccccc3)c2)cc1 |  | 98.7

— PubChem BioAssay (NCATS)
